Assay outcomes from PubChem BioAssay.
This excerpt belongs to a sample that is enriched for hits.
mHTT-CaM PPI inh = mHTT-calmodulin interaction abrogation; P42858; AlphaScreen His-mHTT/GST-CaM binding, luminescence; inhibition, % at 15 µM; 190,000 tested, 3.6% active; AID 1671202
Pf apPOL inh = Pf-apPOL DNA polymerase inhibition; Recombinant Pf-apPOL, molecular beacon fluorescence, 1.5 h; inhibition, % at 10 µM; 210,000 tested, 0.25% active; AID 1794808
Numbers stand for hits; - = inactive; . = not tested or not shown. Rule as the data show it: active = inhibition above about 50%; inactive = the rest.

SMILES	mHTT-CaM PPI inh	Pf apPOL inh
O=C(c1nn2c(C(F)(F)F)cc(-c3cccs3)nc2c1Br)N1CCOCC1	-	-
CC(=O)c1ccc(C(=O)Nc2cccc(-c3nc4ccccc4[nH]3)c2)cc1	-	-
CCOc1ccc(/C=N/OC(=O)c2cccc([N+](=O)[O-])c2)cc1	-	-
CC(C)C(=O)NC(c1ccccc1)c1ccc2cccnc2c1O (centres undefined)	100	-
COc1ccc(C(=O)Nc2ccc(C(C)=O)cc2)cc1I	-	-
Cc1ccc(-c2nnc(N3CCC(C(=O)NCc4ccccn4)CC3)o2)cc1	76	-
O=C(C1CC(c2ccccc2F)=NO1)N1CCN(C(c2ccccc2)c2ccccc2)CC1 (centres undefined)	-	-
CSc1ccc(/C=C(\C#N)c2nc3ccccc3[nH]2)cc1	-	-
C#CCN1C(=O)C(O)(CC(=O)c2ccc3c(c2)CCCC3)c2ccccc21 (centres undefined)	-	-
COc1ccc(C2C(C(=O)Nc3ccc(C)cc3)=C(C)Nc3nnnn32)cc1OC (centres undefined)	-	-
CN(C)S(=O)(=O)N1CCCC2(C1)Nc1ccccc1NC2=NCc1ccccc1 (centres undefined)	54	-
Cn1nc(C(=O)NC2CC(O)C(CO)C2)ccc1=O (centres undefined)	-	-
C=CCn1cnc2c1c(=O)n(CC1CC1)c(=O)n2-c1ccc(Cl)cc1	-	-
O=C(CN1CCOCC1)N1CCCC2(C1)Nc1ccccc1NC2=NCc1ccccc1 (centres undefined)	91	-
COc1cccc(C2CC(c3ccc(Br)cc3)Nc3ncnn32)c1 (centres undefined)	-	-
Cc1ccccc1CN1C(=O)C(=O)c2cc(Cl)ccc21	51.0	-
Cc1nc(SCc2ccccc2)n(C)c(=O)c1Cc1ccc(F)cc1	-	-
CC(C)n1cc2cc(C(=O)N(C)CCc3ccncc3)sc2c1	-	-
Cc1ccc(NC(=O)c2ccc(-c3cncnc3)nc2)c(Cl)c1	-	-
COc1ccc(C2/C=C\CN(C(=O)C3CCCCC3)[C@@H](C)C(=O)N2Cc2ccc(F)cc2)cc1 (some centres undefined)	-	-
Cc1ccc(NC(=O)Cc2nc(-c3ccccn3)n[nH]2)c(C)c1	86	-
CCc1cccc(C)c1N(C(=O)CSc1nc2ccccc2[nH]1)C(C)COC (centres undefined)	52.0	-
CC1=C(C#N)c2nc(N)c(C#N)c(C)c2/C1=C/c1ccc(O)cc1	64.0	-
Cc1ccccc1Cc1c(C)nc2c(C(=O)NCCc3ccccc3)cnn2c1C	51	-
O=C(Nc1nc(-c2cccnc2)cs1)c1ccc(S(=O)(=O)N2CCc3ccccc32)cc1	-	-
SMILES	mHTT-CaM PPI inh	Pf apPOL inh
Cc1ccc(O)c(N=Cc2cc3c(cc2[N+](=O)[O-])OCO3)c1	99	-
CC(C)CNC(=O)N1CCCC1c1cccc(F)c1 (centres undefined)	-	-
Nc1ncn2c(n1)nc1ccccc12	-	-
COc1cccc(CNC(=O)C2CCN(c3nnc(-c4ccc(C)cc4)o3)CC2)c1	-	-
CCc1nc2ccccc2n1CC(O)COc1cccc(Cl)c1 (centres undefined)	-	-
Cc1nccn1S(=O)(=O)c1ccc(F)cc1	-	-
COc1ccc(-n2nc3c(c2NC(=O)c2ccco2)CS(=O)(=O)C3)cc1	-	-
c1ccc2c(c1)[nH]c1nc3ncnn3nc12	-	-
O=C(Nc1ccccc1F)c1cc2n(n1)CCCN(Cc1cccc(F)c1)C2=O	-	-
O=C1Nc2ccc(Br)cc2/C1=C/c1ccccc1	-	-
CC(=O)Nc1cccc(N2CC(C(=O)Nc3nc4ccc(Cl)cc4s3)CC2=O)c1 (centres undefined)	53	-
O=C(CC1Nc2cccc3cccc(c23)NC1=O)Nc1cccc(C(F)(F)F)c1 (centres undefined)	50.7	-
O=C(c1ccccn1)N1CC(c2nc(-c3cccc(Cl)c3)no2)C1	-	-
Nc1nc(NC(=O)c2ccc(F)cc2)nn1-c1ccccc1	-	65
Cc1cccc(NC(=O)c2cc(C(C)(C)C)n3nccc3n2)c1	-	-
CC(C)c1ccc(C(=O)N2CC3CN(S(=O)(=O)c4ccc(F)cc4)CC(C2)O3)cc1	-	-
CCOC(CNC(=O)c1ccc(N2CCc3ccccc32)c([N+](=O)[O-])c1)OCC	56.0	-
COc1cc(Cl)c(C)cc1NC(=O)c1cccs1	-	-
CCOc1ccccc1C1CC(c2ccc(F)cc2)Nc2nc(N)nn21 (centres undefined)	72	-
O=C(O)c1ccc(O)c(C=Nc2ccc(Br)cc2)c1	85	-
CC[C@@]1(O)C(=O)OCc2c1cc1n(c2=O)Cc2cc3c(CN(C)C)c(O)ccc3nc2-1	.	83.8
COc1cc(NC(=O)c2cccnc2Cl)c(OC)cc1Cl	-	-
COc1ccc(Cl)cc1NC(=O)CN1C(=O)NC2(CCCCC2C)C1=O (centres undefined)	-	-
COc1ccccc1-c1coc2c3c(ccc2c1=O)OCN(CC1CCCO1)C3 (centres undefined)	-	-
Cn1cc(/C=C2\SC(=Nc3ccccc3)NC2=O)c2ccccc21	55	-
SMILES	mHTT-CaM PPI inh	Pf apPOL inh
CC1(C)CC(=O)C2=C(C1)Nc1ccccc1NC2c1ccc(Cl)c(Cl)c1 (centres undefined)	66	-
O=C(NCCN1CCOCC1)C1CCN(Cc2ccccc2)CC1	-	-
COc1cccc(OCc2noc(-c3cccc(Cl)c3)n2)c1	-	-
Cn1nc(-c2nc(Cc3ccccc3)no2)c2c1CCN(C(=O)Cc1cccc(F)c1)C2	-	-
O=C1C(Nc2ccccc2)=CC(c2ccccc2[N+](=O)[O-])N1c1ccccc1 (centres undefined)	66	-
CC(C)NC(=O)c1ccccc1OCC1CCN(C(=O)C2CCCC2)CC1	-	-
Cc1cccc(CN2CCCn3nc(C(=O)NCCN4CCCC4)cc3C2=O)c1	-	-
CCOc1ccc(NC(=O)C(C)Sc2nnc(C(c3ccccc3)c3ccccc3)n2C)cc1 (centres undefined)	-	82.3
O=C(Nc1nc(-c2ccccn2)cs1)c1ccc(S(=O)(=O)N2CCc3ccccc32)cc1	97.0	-
Cc1ccccc1N=C1Nc2cc(Cl)c(Cl)cc2N[C@]12C[C@H]1CCCC(=O)N3CC[C@@H](C2)[C@@H]13	86	-
CCCN1CCC(=O)N([C@H](COc2ccccc2)c2ccccc2)CC1	-	-
COc1ccc(S(=O)(=O)N=C2C=C(Nc3cccc(C)c3)C(=O)c3ccccc32)cc1	91	-
O=C1NN(c2ccc(Cl)cc2)C(=O)/C1=C/c1cccc(Br)c1	95.0	-
Cc1nc(CN2C(=O)C(=O)c3cc([N+](=O)[O-])ccc32)cs1	-	-
COc1cc(C)c(S(=O)(=O)n2nnc3ccccc32)cc1C	-	-
CS(=O)(=O)N(Cc1ccc(C(=O)N2CCN(c3ccccc3F)CC2)cc1)c1ccccc1	-	-
CC(C)=CCn1c(NCc2ccccc2)nc2c1c(=O)[nH]c(=O)n2C	-	-
O=C(CSc1cccc2cccnc12)Nc1ccccc1	-	-
Cc1ncc(NC(=O)C2CCCCC2)cn1	-	-
COc1ccccc1N1CCN(C(=O)c2ccccc2F)CC1	-	-
